# Inconclusive results are not listed. Entries that show only a call come without a potency. Values without a mark were called inactive. Calls of active or inactive are those of the source. Calls come from the whole dose curve; as a rule, active = well fitted curve in the direction sought with a large enough effect; inconclusive = small, poorly fitted or top-dose-only effect, or another doubt; inactive = no such curve, though single readings can be large; an effect the other way counts as inactive or inconclusive.
# Assays:
# C33A = experiment: Primary qHTS to identify gynecologic anti-cancer compounds using libraries of approved drugs and bioactive compounds (AID 1345084); conditions: Gynecologic cancer cell panel viability, ATPlite luminescence, 48 h; series mostly up to 57.5 µM; note: nearly all actives have a fitted effect of over 55% in size
# Summary of the method: (§1)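 ATP-based viability (ATPlite), 1,000 cells/well, 16 h pre-incubation, 48 h compound at 37 C, 5% CO2, 15 min RT before read.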
# CAOV3 = experiment: as above; conditions: Gynecologic cancer cell panel viability, ATPlite luminescence, 48 h; series mostly up to 57.5 µM
# Summary of the method: as §1
# CASKI = experiment: as above; conditions: Gynecologic cancer cell panel viability, ATPlite luminescence, 48 h; series mostly up to 57.5 µM
# Summary of the method: as §1
# Es-2 = experiment: as above; conditions: Gynecologic cancer cell panel viability, ATPlite luminescence, 48 h; series mostly up to 57.5 µM
# Summary of the method: as §1
# HeLa = experiment: as above; conditions: Gynecologic cancer cell panel viability, ATPlite luminescence, 48 h; series mostly up to 57.5 µM
# Summary of the method: as §1
# Hek293T = experiment: as above; conditions: Gynecologic cancer cell panel viability, ATPlite luminescence, 48 h, control line for the selectivity index; series mostly up to 57.5 µM
# Summary of the method: as §1
# JEG-3 = experiment: as above; conditions: Gynecologic cancer cell panel viability, ATPlite luminescence, 48 h; series mostly up to 57.5 µM
# Summary of the method: as §1
# OV90 = experiment: as above; conditions: Gynecologic cancer cell panel viability, ATPlite luminescence, 48 h; series mostly up to 57.5 µM
# Summary of the method: as §1
# PA-1 = experiment: as above; conditions: Gynecologic cancer cell panel viability, ATPlite luminescence, 48 h; series mostly up to 57.5 µM
# Summary of the method: as §1
# SKOV3 = experiment: as above; conditions: Gynecologic cancer cell panel viability, ATPlite luminescence, 48 h; series mostly up to 57.5 µM
# Summary of the method: as §1
# Tov-21-G = experiment: as above; conditions: Gynecologic cancer cell panel viability, ATPlite luminescence, 48 h; series mostly up to 57.5 µM
# Summary of the method: as §1
# Tov112D = experiment: as above; conditions: Gynecologic cancer cell panel viability, ATPlite luminescence, 48 h; series mostly up to 57.5 µM
# Summary of the method: as §1
# [1] = Drug repurposing screens with cells derived from glioblastoma tumor samples (AID 1345199); conditions: GBM patient neurospheres viability, ATP luminescence, 48 h; note: nearly all actives have a fitted effect of over 40% in size
# Summary of the method: (§2)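 Primary testing used CD133+ neurospheres from four GBM patients, seven concentrations, 48 h exposure and ATP-based viability; confirmation added three slower-growing patient lines.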
# astro = experiment: as above; conditions: viability, ATP luminescence, 48 h; series mostly up to 45.9 µM
# Summary of the method: as §2
# [2] = at 45.9 µM (top of the series), tumour line B
# [3] = at 45.9 µM (top of the series), tumour line D
# [4] = at 46 µM (top of the series), tumour line A
# [5] = at 46.1 µM (top of the series), tumour line C
# Potency is the fitted concentration of half-maximal effect.
smiles,measurement,setting,value
Clc1ccc2c(c1)Nc1ccccc1S2,Potency,C33A,inactive
same,Potency,CAOV3,inactive
same,Potency,CASKI,inactive
same,Potency,Es-2,inactive
same,Potency,HeLa,inactive
same,Potency,Hek293T,inactive
same,Potency,JEG-3,inactive
same,Potency,OV90,inactive
same,Potency,PA-1,inactive
same,Potency,SKOV3,inactive
same,Potency,Tov-21-G,inactive
same,Potency,Tov112D,inactive
CSc1ccc(/C=C2/C(C)=C(CC(=O)O)c3cc(F)ccc32)cc1,Potency,C33A,inactive
same,Potency,CAOV3,inactive
same,Potency,CASKI,inactive
same,Potency,Es-2,inactive
same,Potency,HeLa,inactive
same,Potency,Hek293T,inactive
same,Potency,JEG-3,inactive
same,Potency,OV90,inactive
same,Potency,PA-1,inactive
same,Potency,SKOV3,inactive
same,Potency,Tov-21-G,inactive
same,Potency,Tov112D,inactive
same,"activity, negative = cell killing",[1]; [2],-6.37%
same,"activity, negative = cell killing",[1]; [3],-11.2%
same,"activity, negative = cell killing",[1]; [4],-24%
same,"activity, negative = cell killing",[1]; [5],-7.45%
CCOc1ccc(NS(=O)(=O)c2ccc(N)cc2)nn1,Potency,C33A,inactive
same,Potency,CAOV3,inactive
same,Potency,CASKI,inactive
same,Potency,Es-2,inactive
same,Potency,HeLa,inactive
same,Potency,Hek293T,inactive
same,Potency,JEG-3,inactive
same,Potency,OV90,inactive
same,Potency,PA-1,inactive
same,Potency,SKOV3,inactive
same,Potency,Tov-21-G,inactive
same,Potency,Tov112D,inactive
same,"activity, negative = cell killing",[1]; [2],-20.8%
same,"activity, negative = cell killing",[1]; [3],5.52%
same,"activity, negative = cell killing",[1]; [4],-27.9%
same,"activity, negative = cell killing",[1]; [5],9.99%
same,Potency,astro,inactive
Cc1cccc(C)c1NC(=O)c1cc(S(N)(=O)=O)c(Cl)cc1O,Potency,C33A,inactive
same,Potency,CAOV3,inactive
same,Potency,CASKI,inactive
same,Potency,Es-2,inactive
same,Potency,HeLa,inactive
same,Potency,Hek293T,inactive
same,Potency,JEG-3,inactive
same,Potency,OV90,inactive
same,Potency,PA-1,inactive
same,Potency,SKOV3,inactive
same,Potency,Tov-21-G,inactive
same,Potency,Tov112D,inactive
same,"activity, negative = cell killing",[1]; [2],-11.2%
same,"activity, negative = cell killing",[1]; [3],-8.64%
same,"activity, negative = cell killing",[1]; [5],-16.5%
same,Potency,[1]; tumour line A,35500 nM (active)
same,Potency,astro,inactive
CCOC(=O)NNc1ccc(N(CC)CC(C)O)nn1 (configuration not stated),Potency,C33A,inactive
same,Potency,CAOV3,inactive
same,Potency,CASKI,inactive
same,Potency,Es-2,inactive
same,Potency,HeLa,inactive
same,Potency,Hek293T,inactive
same,Potency,JEG-3,inactive
same,Potency,OV90,inactive
same,Potency,PA-1,inactive
same,Potency,SKOV3,inactive
same,Potency,Tov-21-G,inactive
same,Potency,Tov112D,inactive
same,"activity, negative = cell killing",[1]; [2],-1.62%
same,"activity, negative = cell killing",[1]; [3],-9.84%
same,"activity, negative = cell killing",[1]; [4],-25.2%
same,"activity, negative = cell killing",[1]; [5],10.8%
same,Potency,astro,inactive
CN1CC(=O)N2[C@H](c3ccc4c(c3)OCO4)c3[nH]c4ccccc4c3C[C@@H]2C1=O,Potency,C33A,inactive
same,Potency,CAOV3,inactive
same,Potency,CASKI,inactive
same,Potency,Es-2,inactive
same,Potency,HeLa,inactive
same,Potency,Hek293T,inactive
same,Potency,JEG-3,inactive
same,Potency,OV90,inactive
same,Potency,PA-1,inactive
same,Potency,SKOV3,inactive
same,Potency,Tov-21-G,inactive
same,Potency,Tov112D,inactive
C[C@@H]1C[C@H]2[C@@H]3CCC4=CC(=O)C=C[C@]4(C)[C@@]3(F)[C@@H](O)C[C@]2(C)[C@@]1(O)C(=O)COC(=O)c1ccncc1,Potency,C33A,inactive
same,Potency,CAOV3,inactive
same,Potency,CASKI,inactive
same,Potency,Es-2,inactive
same,Potency,HeLa,inactive
same,Potency,Hek293T,inactive
same,Potency,JEG-3,inactive
same,Potency,OV90,inactive
same,Potency,PA-1,inactive
same,Potency,SKOV3,inactive
same,Potency,Tov-21-G,inactive
same,Potency,Tov112D,inactive
CO/N=C(/C(=O)N[C@@H]1C(=O)N2C(C(=O)OCOC(=O)C(C)(C)C)=C(C)CS[C@H]12)c1csc(N)n1,Potency,C33A,inactive
same,Potency,CAOV3,inactive
same,Potency,CASKI,inactive
same,Potency,Es-2,inactive
same,Potency,HeLa,inactive
same,Potency,Hek293T,inactive
same,Potency,JEG-3,inactive
same,Potency,OV90,inactive
same,Potency,PA-1,inactive
same,Potency,SKOV3,inactive
same,Potency,Tov-21-G,inactive
same,Potency,Tov112D,inactive
same,"activity, negative = cell killing",[1]; [2],-3%
same,"activity, negative = cell killing",[1]; [3],4.02%
same,"activity, negative = cell killing",[1]; [4],-24.5%
same,"activity, negative = cell killing",[1]; [5],0.657%
same,Potency,astro,inactive
COc1cc(NS(=O)(=O)c2ccc(N)cc2)nc(C)n1,Potency,C33A,inactive
same,Potency,CAOV3,inactive
same,Potency,CASKI,inactive
same,Potency,Es-2,inactive
same,Potency,HeLa,inactive
same,Potency,Hek293T,inactive
same,Potency,JEG-3,inactive
same,Potency,OV90,inactive
same,Potency,PA-1,inactive
same,Potency,SKOV3,inactive
same,Potency,Tov-21-G,inactive
same,Potency,Tov112D,inactive
same,"activity, negative = cell killing",[1]; [2],-1.01%
same,"activity, negative = cell killing",[1]; [3],-8.58%
same,"activity, negative = cell killing",[1]; [4],-28.7%
same,"activity, negative = cell killing",[1]; [5],5.24%
same,Potency,astro,inactive
CO/N=C(/C(=O)N[C@@H]1C(=O)N2C(C(=O)O)=C(Cn3nnc(C)n3)CS[C@H]12)c1csc(N)n1,Potency,C33A,inactive
same,Potency,CAOV3,inactive
same,Potency,CASKI,inactive
same,Potency,Es-2,inactive
same,Potency,HeLa,inactive
same,Potency,Hek293T,inactive
same,Potency,JEG-3,inactive
same,Potency,OV90,inactive
same,Potency,PA-1,inactive
same,Potency,SKOV3,inactive
same,Potency,Tov-21-G,inactive
same,Potency,Tov112D,inactive
same,"activity, negative = cell killing",[1]; [2],-1.74%
same,"activity, negative = cell killing",[1]; [3],2.54%
same,"activity, negative = cell killing",[1]; [4],-14.3%
same,"activity, negative = cell killing",[1]; [5],9.89%
same,Potency,astro,inactive
Nc1c[n+](N2CCOCC2)no1,Potency,C33A,inactive
same,Potency,CAOV3,inactive
same,Potency,CASKI,inactive
same,Potency,Es-2,inactive
same,Potency,HeLa,inactive
same,Potency,Hek293T,inactive
same,Potency,JEG-3,inactive
same,Potency,OV90,inactive
same,Potency,PA-1,inactive
same,Potency,SKOV3,inactive
same,Potency,Tov-21-G,inactive
same,Potency,Tov112D,inactive
same,"activity, negative = cell killing",[1]; [2],3.67%
same,"activity, negative = cell killing",[1]; [3],-1.79%
same,"activity, negative = cell killing",[1]; [4],-15.9%
same,"activity, negative = cell killing",[1]; [5],-4.45%
same,Potency,astro,inactive
CC1CN(c2cc3c(cc2F)c(=O)c(C(=O)O)cn3-c2ccc(F)cc2F)CCN1 (configuration not stated),Potency,C33A,inactive
same,Potency,CAOV3,inactive
same,Potency,CASKI,inactive
same,Potency,Es-2,inactive
same,"activity change, negative = cytotoxicity",HeLa,5.19% [at 6.55 µM]
same,"activity change, negative = cytotoxicity",Hek293T,-5.43% [at 6.55 µM]
same,"activity change, negative = cytotoxicity",JEG-3,13.6% [at 6.55 µM]
same,"activity change, negative = cytotoxicity",OV90,18.6% [at 6.55 µM]
same,"activity change, negative = cytotoxicity",PA-1,6.96% [at 6.55 µM]
same,"activity change, negative = cytotoxicity",SKOV3,-2.15% [at 6.55 µM]
same,"activity change, negative = cytotoxicity",Tov-21-G,-0.759% [at 6.55 µM]
same,"activity change, negative = cytotoxicity",Tov112D,-5.84% [at 6.55 µM]
same,"activity, negative = cell killing",[1]; [2],-0.773%
same,"activity, negative = cell killing",[1]; [3],-11%
same,"activity, negative = cell killing",[1]; [4],-6.24%
same,"activity, negative = cell killing",[1]; [5],-10.7%
same,Potency,astro,inactive
Cc1nc(N)nc(N)c1-c1ccc(Cl)c(Cl)c1,Potency,C33A,447 nM (active)
same,Potency,CAOV3,inactive
same,Potency,CASKI,1410 nM (active)
same,Potency,Es-2,1000 nM (active)
same,Potency,HeLa,11200 nM (active)
same,Potency,Hek293T,1580 nM (active)
same,Potency,JEG-3,11200 nM (active)
same,Potency,OV90,891 nM (active)
same,Potency,PA-1,3160 nM (active)
same,Potency,SKOV3,inactive
same,Potency,Tov-21-G,794 nM (active)
same,Potency,Tov112D,3550 nM (active)
N[C@@H](Cc1cc(I)c(O)c(I)c1)C(=O)O,Potency,C33A,inactive
same,Potency,CAOV3,inactive
same,Potency,CASKI,inactive
same,Potency,Es-2,inactive
same,Potency,HeLa,inactive
same,Potency,Hek293T,inactive
same,Potency,JEG-3,inactive
same,Potency,OV90,inactive
same,Potency,PA-1,inactive
same,Potency,SKOV3,inactive
same,Potency,Tov-21-G,inactive
same,Potency,Tov112D,inactive
same,"activity, negative = cell killing",[1]; [2],3.22%
same,"activity, negative = cell killing",[1]; [3],2.54%
same,"activity, negative = cell killing",[1]; [4],14.8%
same,"activity, negative = cell killing",[1]; [5],3.63%
same,Potency,astro,inactive

# Source: PubChem BioAssay (NCATS)
